# Laboratory results reported in the supplement of paper PMC11417369.
# In all, about 25,000 sequences were measured (“ln(normalized median fluorescence intensity)”: median about 9.3, highest 2% from about 10 on). The full list was thinned out, with the highest values kept by preference.
# Tested on: PF3D7_0420300 AP2 domain 1 (GST-tagged)
# Test: gcPBM binding intensity (ln(normalized median fluorescence intensity)); higher = stronger DNA binding
# Summary of the method: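 Probes on an Agilent 4 × 180k array were primer-extended, double-stranded and 36 bp long, taken from intergenic genomic regions, with negative controls added. GST-tagged P. falciparum DNA-binding domains from E. coli, about 25 μg on average, were applied to the array for 1 h in 1× PBS containing 1% milk, 0.2 mg/ml BSA, 0.5% salmon testes DNA and 0.03% Triton X-100. Binding intensity, obtained after Alexa488 anti-GST antibody detection and a 488 nm scan, is the highest Masliner-normalised natural-log median intensity across replicate spots of either probe orientation.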
row,Sequence,gcPBM binding intensity (ln)
1,AATTAACAAAGACACACACACACACGCACAAAAAAA [CACACA_site6388],10.2
2,CATATACATACACATACACACATACAGACATACACA [CACACA_site6919],9.83
3,TATAAGAGAATATATACACACAAAAATAAATACAGT [CACACA_site5000],10.3
4,GATAATACATAAATTTATAAGTGGAAGAATAAATAA [CACACA_negctrl_site698],9.32
5,ATTTTTCTTTTATTAACACACATATAAATAAATACA [CACACA_site2876],9.22
6,AAAAAAAAAAAAAACACACACACACCCACATATACA [CACACA_site2663],10.1
7,TTAAAACCAAAACACAGTACATATATATATATATAT [XGTACX_site5668],9.4
8,AAAAGAGAAATGGGCACACACACACCGATTATATAT [CACACA_site4942],10.2
9,CATAAAATATAAAACACACACACATATATTTATATA [CACACA_site6247],10
10,TACATATACAGACACACACACACACCCCCACAAAAA [CACACA_site495],10.3
11,AAAAAAAACGGACACACACACATACAAAATATATAT [CACACA_site4910],10.2
12,TTATATAACATTATTTGTACATATAAAATATGGATG [XGTACX_site8526],9
13,TTCAAAGACACAATCACACACATACATAAATATACA [CACACA_site687],9.84
14,CACCCACCCACATACACACACATACACATATATATA [CACACA_site1722],10.2
15,ATATATTATTTCTAGTGTACATACCCATATATAATA [XGTACX_site8902],9.46
16,TATAAATAAAGACACACACACACACCGTATAATTAC [CACACA_site7829],10.2
17,TGAAAGAACCTGATTACACACATAAATTATATATAT [CACACA_site26],9.54
18,AGTATATAAAATACTGTATCGATGGGGGAGGGCGCA [CACACA_negctrl_site1612],10
19,CACAGACACGGACACACACACATATATAATATATAT [CACACA_site4495],9.98
20,CATACAGATGGACACACACACACACCCACAGACAAA [CACACA_site4431],10.1
21,ATTATGCACCAACACACACACACACCCCTAAAAAAT [CACACA_site2568],10.3
22,AAATAACACTAATGATGTACTCAACTATTTATAATT [XGTACX_site8183],9.47
23,GTTTGGTGGTGTTTTGGTACGTACGGGGGTGTATGT [XGTACX_site1211],10.1

row,Sequence,gcPBM binding intensity (ln)
1,TATATAAATAGACACACACACATATAAATATAAATA [CACACA_site6503],10.1
2,GGCAACATTTGAAACACACACACATACAAACAAACA [CACACA_site3307],9.97
3,AAAAAAAAAAAAAAAACACACAGAACAATATATAAA [CACACA_site4698],9.76
4,ATATTGTAAGTAAACACACACACATCTATAGGTATA [CACACA_site6462],9.96
5,TATACATACAGACCCACACACAAAAAAAAAAAAAAA [CACACA_site6536],9.38
6,AACATTATAGGACACACACACACATATATATATATA [CACACA_site4721],10.2
7,AGTGGACTTTTTTTTTTTTTTTTTTTTTTTTTATTA [CACACA_negctrl_site547],9.2
8,AACATACAGAAACACACACACACACCCACACCCACA [CACACA_site493],10.3
9,ATATTATATATATACACACACACATGCATGCACATA [CACACA_site7917],10.1
10,TATAGATACCTATACACACACACACGGACATATATA [CACACA_site7585],10.2
11,AAAAAAAAAAAACACACACACACACCCATATATAAA [CACACA_site1170],10.2
12,CGCATACACGGACACACACACACATATATATATATA [CACACA_site4520],10.1
13,TACGCTCCCAGACACACACACACACCGATATAATAT [CACACA_site8098],10.3
14,TGTATCCACATATGTACACACATATATCTGTATATG [CACACA_site5668],9.51
15,AAAAAGGATAAACACACACACACACCGATATATATA [CACACA_site8206],10.2
16,AAAAAAAAAAAAAAAAAAAAATTTCAATTATATTGA [GTGCAC_negctrl_site642],8.91
17,ATCTTATATTATCACACACACACGCACAAAACAGAA [CACACA_site1463],10.1
18,TAATAATAGAGACACACACACATAGACATATAAATA [CACACA_site6729],10.2
19,CACACGCACGGACACACACACATATAAAATCTATAT [CACACA_site6428],9.91
20,CAGTTGGAAGGAAAGTGTACATAAAAAAAAATATAA [XGTACX_site8784],9.09
21,ATAATTACAAAATAAACACACATATAGATTTATATG [CACACA_site6343],9.6
22,TAAGGATAAATAAAATGAAATGAAATAAATAAATGA [XGTACX_negctrl_site539],9.24
23,AAATATATTATAAATTGTACGTTTATATATATTATT [XGTACX_site5110],9.35

row,Sequence,gcPBM binding intensity (ln)
1,CATACAGATATATATACACACATACAGATAAATACA [CACACA_site4592],9.83
2,ATAAATAAAAAACACACACACACACCCAAAAAAAAA [CACACA_site2624],10.1
3,CATACACCCAGACACACACACATATATATATATATA [CACACA_site634],9.94
4,TAGTTATCACATTGCACACACATTTCCTTTTACATT [CACACA_site7589],10
5,AAAAAAAACAGACACACACACATAAATATAAATAAA [CACACA_site6214],9.96
6,AAATAAATAATAAATAAATAAATAAAATACCAAATA [GTGCAC_negctrl_site620],9.6
7,CTTAAAGGGAAAAATACACACATATAAATATTATGT [CACACA_site2225],9.47
8,AATATGTAGTAATCAAGTACTAATGTCTTAATTCGG [XGTACX_site308],9.27
9,AAAAAAAAAAAAAACACACACACAAATACAAATACA [CACACA_site414],10.1
10,CAGAAATAGAGATACACACACACATATATTTATGTA [CACACA_site3968],10.2
11,AAAAAAAAAAAAAAGGTGCATACTTTGAATTAATAT [GTGCAC_site9401],9.2
12,AAGTGTCAAAGTTACACACACAAACTTGTCATTTTT [CACACA_site837],9.75
13,TATGTACAAATATGTACACACACACCGATATATATA [CACACA_site4487],9.96
14,TATTTTAATTATAAATTTAAAAAAAAAAAGAAAAAA [CACACA_negctrl_site1674],9.01
15,ATTATAAATAAAATATGTACATATGTATAAATACAT [XGTACX_site4002],9.21
16,TAAATAAATAAAAAAACACACATATAAATATAAATA [CACACA_site7815],9.61
17,AAATATAAACGGCACACACACAAAAAAAGAAAAAAA [CACACA_site649],10.2
18,AAAACAAACGGACACACACACATATATATATATATA [CACACA_site5924],9.97
19,AACAAATACAGACACACACACACACCCAAAAAAAAA [CACACA_site515],9.99
20,AAGTAATTTGTTGACACACACACACGCATACCTATA [CACACA_site7140],10.2
21,AAAAATAGACAAAAGAGTACAAGAAAAAAAGGGTTC [XGTACX_site7843],9.86
22,GCTTATAAAGGCAGAAGTACTGTATTCCTATATATA [XGTACX_site8865],9.22
23,ATTGGACTATAAATAGGTACACATATATATATATAT [XGTACX_site7562],9.59

row,Sequence,gcPBM binding intensity (ln)
1,CCACAGGATTGGTTCAAACACACATATTATATGACT [CACACA_site661],9.39
2,AATTATCAGGAATGATGTACTGAAATAAAAAAAAAA [XGTACX_site3280],9.11
3,AAAAGAAAAAGAAAAACACACATAAATATAAATATA [CACACA_site1879],9.59
4,ATCAAGCACGAACACACACACACACGCACGCCCACA [CACACA_site6308],10.2
5,AATATATAAGTGTTGTGTACTAAAGTATTTTCCTAT [XGTACX_site1622],9.5
6,CCAACATGCCCACGCACACACAAAAAAAGCATGCAT [CACACA_site4217],9.58
7,TATAAGAAAAATAACACACACATAAACATATATACA [CACACA_site2785],10.2
8,ATAAATAATATAAATACACACTAAAAAAAATATATA [CACACA_site4456],9.7
9,ATATCATTTTCCTGCACACATAAATTTATATAATAT [CACACA_site1048],9.76
10,TGTGCCCAAAATTATGCACACACCTAAAATTAATTT [CACACA_site2914],9.42
11,TACAATATAAAATACACACACACAAACATATATTTA [CACACA_site5941],10.2
12,TACATATTTTTCTTTTCACACATGGAAAAAAAAGGT [CACACA_site5146],9.11
13,ACCCATAAAAAGGATACACACACACCCACCCATATA [CACACA_site8205],10.4
14,CACATACAGACATACACACACATATAGATTAATATA [CACACA_site6399],9.93
15,TACACAAAAATAAACACACACACATATATATATATA [CACACA_site1000],9.78
16,GATAAAATAAAAGTGGGTACTTAAATATATATATAA [XGTACX_site8457],9.28
17,TATATATTATATATATGTACTTATTCATATATATAA [XGTACX_site3860],9.06
18,AAAACAAACAGACACACACACATATTTATATTTATA [CACACA_site7681],10.1
19,ATAATATAAATATACACACACACATATATATATATA [CACACA_site2905],9.91
20,TTAATTAGAAATCATACACACATATAAATAAATATA [CACACA_site6225],9.6
